# Assay results published in the supplement of paper PMC10849652.
# Of roughly 8,800 targets only a part is listed; those with a hit were picked by preference. About 0.5% of all pairs of compound and target were hits. A number with no mark means an inactive call.
# Compound: CN1CC[C@H](c2c(O)cc(O)c3c(=O)cc(-c4ccccc4Cl)oc23)[C@H](O)C1 [alvocidib]
# Test: log2 fold change, soluble protein after heating vs DMSO (PISA); higher = thermal stabilisation; K562 lysate, 10 uM; active = over 0.2 and 3.5 SD of the protein, either way, in both replicates (recomputed)
# Procedure, shortened: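 K562 pellets were dounce-homogenised in PBS pH 7.4 containing 1 mM MgCl2, and the crude extract, at 1 mg/mL protein, was exposed to 10 μM compound for 30 min. Aliquots were heated for 3 min across 48°C-58°C, pooled, brought to 0.5% NP-40 at 4°C and spun at 21,000xg for 90 min, with the supernatant taken as soluble protein. TMTpro 16plex LC-MS/MS with equalised channel sums quantified that protein. Values are log-two fold changes in thermal stability relative to solvent controls, taken from duplicates.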
# Sequence of UniProt P22830 (P22830 whole entry, looked up): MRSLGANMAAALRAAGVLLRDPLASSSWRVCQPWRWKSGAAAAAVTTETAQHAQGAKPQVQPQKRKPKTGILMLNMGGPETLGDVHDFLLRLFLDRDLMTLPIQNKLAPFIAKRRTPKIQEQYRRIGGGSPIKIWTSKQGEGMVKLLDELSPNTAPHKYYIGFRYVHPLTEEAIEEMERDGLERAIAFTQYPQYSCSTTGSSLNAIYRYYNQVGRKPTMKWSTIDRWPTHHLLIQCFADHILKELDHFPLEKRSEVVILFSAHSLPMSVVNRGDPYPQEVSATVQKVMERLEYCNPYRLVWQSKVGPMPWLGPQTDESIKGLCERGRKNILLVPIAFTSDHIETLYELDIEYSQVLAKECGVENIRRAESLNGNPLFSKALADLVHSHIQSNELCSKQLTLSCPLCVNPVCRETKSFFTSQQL
# Sequence of UniProt O95571 (O95571 whole entry, looked up): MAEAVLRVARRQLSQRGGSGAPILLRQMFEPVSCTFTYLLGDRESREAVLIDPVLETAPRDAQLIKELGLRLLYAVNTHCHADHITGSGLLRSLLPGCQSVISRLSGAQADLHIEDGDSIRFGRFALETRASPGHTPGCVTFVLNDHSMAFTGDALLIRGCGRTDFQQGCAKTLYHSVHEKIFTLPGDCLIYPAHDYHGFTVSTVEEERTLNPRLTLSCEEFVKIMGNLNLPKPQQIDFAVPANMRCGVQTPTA
# Sequence of UniProt Q96G46 (Q96G46 whole entry, looked up): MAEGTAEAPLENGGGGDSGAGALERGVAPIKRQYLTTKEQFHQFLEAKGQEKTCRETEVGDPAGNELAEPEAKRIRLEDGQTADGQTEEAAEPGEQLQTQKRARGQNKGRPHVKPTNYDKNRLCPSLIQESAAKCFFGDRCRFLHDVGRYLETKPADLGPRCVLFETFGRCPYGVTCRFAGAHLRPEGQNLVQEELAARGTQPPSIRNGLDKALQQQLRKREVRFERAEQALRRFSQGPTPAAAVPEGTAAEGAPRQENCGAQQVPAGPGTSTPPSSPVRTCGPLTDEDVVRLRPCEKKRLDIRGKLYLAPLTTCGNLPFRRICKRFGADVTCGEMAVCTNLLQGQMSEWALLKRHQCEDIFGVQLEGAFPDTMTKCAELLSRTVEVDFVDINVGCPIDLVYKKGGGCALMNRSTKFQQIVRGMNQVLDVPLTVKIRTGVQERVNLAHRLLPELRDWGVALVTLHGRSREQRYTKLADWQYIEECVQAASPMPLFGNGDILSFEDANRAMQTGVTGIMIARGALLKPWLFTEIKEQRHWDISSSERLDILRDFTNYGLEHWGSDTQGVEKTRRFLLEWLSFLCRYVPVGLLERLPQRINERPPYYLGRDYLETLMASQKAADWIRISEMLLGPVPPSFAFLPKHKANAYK
# Sequence of UniProt Q06210 (Q06210 whole entry, looked up): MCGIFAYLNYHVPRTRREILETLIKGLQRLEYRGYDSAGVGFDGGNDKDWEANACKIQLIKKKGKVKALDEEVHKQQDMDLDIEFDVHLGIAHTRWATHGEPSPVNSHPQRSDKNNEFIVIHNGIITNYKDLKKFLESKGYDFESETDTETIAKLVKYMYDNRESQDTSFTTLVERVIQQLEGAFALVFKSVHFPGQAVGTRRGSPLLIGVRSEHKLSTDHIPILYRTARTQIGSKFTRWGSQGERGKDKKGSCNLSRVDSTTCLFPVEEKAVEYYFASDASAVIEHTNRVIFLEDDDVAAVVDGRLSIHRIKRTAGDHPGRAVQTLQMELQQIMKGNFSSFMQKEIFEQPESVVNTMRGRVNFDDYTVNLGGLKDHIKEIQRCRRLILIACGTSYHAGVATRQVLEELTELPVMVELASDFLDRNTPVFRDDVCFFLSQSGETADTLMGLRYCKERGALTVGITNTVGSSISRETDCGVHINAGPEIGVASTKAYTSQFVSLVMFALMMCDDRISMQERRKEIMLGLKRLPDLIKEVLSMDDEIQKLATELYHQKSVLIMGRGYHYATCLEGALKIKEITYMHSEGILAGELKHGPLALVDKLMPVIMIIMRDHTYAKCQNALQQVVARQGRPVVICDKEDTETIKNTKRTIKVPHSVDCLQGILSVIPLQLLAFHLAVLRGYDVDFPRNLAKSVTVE
# Sequence of UniProt Q8IV48 (Q8IV48 whole entry, looked up): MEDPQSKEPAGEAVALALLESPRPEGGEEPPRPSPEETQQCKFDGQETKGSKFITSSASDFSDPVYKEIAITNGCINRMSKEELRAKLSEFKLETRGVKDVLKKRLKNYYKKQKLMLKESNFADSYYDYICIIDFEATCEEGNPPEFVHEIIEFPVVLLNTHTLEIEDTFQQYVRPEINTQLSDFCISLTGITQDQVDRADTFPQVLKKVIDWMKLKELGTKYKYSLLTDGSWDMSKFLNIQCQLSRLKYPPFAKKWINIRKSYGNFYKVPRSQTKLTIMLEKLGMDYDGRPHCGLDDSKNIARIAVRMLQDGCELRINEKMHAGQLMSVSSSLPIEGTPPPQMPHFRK
# Sequence of UniProt Q8TB52 (Q8TB52 whole entry, looked up): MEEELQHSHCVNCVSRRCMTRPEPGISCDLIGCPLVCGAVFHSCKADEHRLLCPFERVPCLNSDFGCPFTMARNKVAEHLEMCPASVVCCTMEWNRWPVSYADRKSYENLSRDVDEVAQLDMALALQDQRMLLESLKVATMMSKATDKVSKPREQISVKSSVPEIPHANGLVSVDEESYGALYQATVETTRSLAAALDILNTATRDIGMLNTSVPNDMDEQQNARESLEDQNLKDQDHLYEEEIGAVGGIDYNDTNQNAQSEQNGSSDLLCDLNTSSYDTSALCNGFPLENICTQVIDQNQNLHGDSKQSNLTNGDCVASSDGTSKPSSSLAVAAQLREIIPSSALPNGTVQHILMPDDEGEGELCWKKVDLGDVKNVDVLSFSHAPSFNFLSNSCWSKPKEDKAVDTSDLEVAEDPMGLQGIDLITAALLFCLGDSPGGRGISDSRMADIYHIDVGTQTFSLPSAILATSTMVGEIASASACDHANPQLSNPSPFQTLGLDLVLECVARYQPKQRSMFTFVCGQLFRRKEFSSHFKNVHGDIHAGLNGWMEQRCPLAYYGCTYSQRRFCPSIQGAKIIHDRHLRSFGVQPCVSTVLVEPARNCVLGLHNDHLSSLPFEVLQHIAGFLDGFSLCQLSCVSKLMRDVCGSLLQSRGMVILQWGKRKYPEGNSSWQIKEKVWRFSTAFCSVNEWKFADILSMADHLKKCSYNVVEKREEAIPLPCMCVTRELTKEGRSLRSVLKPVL
# Sequence of UniProt P11474 (P11474 whole entry, looked up): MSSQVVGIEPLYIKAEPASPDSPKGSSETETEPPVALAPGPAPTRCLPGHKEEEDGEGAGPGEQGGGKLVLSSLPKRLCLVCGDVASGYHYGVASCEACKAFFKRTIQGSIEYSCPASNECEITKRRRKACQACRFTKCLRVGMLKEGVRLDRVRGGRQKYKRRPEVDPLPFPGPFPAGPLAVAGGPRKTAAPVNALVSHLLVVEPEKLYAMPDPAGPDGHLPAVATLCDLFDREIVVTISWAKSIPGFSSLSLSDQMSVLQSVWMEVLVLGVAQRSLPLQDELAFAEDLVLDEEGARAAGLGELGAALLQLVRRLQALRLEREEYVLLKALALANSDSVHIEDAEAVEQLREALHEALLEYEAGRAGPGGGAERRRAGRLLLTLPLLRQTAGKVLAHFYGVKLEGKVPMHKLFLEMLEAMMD
# Sequence of UniProt P48507 (P48507 whole entry, looked up): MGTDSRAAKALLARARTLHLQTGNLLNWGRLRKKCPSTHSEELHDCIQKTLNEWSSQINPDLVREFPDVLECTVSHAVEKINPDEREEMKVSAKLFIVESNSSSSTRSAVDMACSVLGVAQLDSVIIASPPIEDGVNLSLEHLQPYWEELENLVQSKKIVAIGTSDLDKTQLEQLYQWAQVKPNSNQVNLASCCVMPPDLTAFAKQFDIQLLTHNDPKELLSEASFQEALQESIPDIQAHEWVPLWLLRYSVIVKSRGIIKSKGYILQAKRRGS
# Sequence of UniProt Q9UJ14 (Q9UJ14 whole entry, looked up): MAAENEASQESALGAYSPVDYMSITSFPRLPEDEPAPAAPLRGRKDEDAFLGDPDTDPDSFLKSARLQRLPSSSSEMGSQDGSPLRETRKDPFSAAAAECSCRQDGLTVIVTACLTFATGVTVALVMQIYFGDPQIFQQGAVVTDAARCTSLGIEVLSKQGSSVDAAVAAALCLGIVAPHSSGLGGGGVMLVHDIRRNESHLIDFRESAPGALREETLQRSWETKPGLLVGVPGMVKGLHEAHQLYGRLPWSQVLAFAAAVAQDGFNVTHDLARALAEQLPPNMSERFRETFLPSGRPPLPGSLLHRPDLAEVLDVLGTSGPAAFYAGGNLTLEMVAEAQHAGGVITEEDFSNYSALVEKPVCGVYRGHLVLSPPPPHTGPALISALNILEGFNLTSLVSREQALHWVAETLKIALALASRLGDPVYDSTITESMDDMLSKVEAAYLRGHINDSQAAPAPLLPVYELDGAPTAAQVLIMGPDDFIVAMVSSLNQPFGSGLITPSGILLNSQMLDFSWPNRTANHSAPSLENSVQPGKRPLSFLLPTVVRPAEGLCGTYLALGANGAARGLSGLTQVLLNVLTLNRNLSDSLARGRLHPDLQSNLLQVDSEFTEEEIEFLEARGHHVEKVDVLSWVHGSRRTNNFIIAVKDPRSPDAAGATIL
# Sequence of UniProt Q9UK97 (Q9UK97 whole entry, looked up): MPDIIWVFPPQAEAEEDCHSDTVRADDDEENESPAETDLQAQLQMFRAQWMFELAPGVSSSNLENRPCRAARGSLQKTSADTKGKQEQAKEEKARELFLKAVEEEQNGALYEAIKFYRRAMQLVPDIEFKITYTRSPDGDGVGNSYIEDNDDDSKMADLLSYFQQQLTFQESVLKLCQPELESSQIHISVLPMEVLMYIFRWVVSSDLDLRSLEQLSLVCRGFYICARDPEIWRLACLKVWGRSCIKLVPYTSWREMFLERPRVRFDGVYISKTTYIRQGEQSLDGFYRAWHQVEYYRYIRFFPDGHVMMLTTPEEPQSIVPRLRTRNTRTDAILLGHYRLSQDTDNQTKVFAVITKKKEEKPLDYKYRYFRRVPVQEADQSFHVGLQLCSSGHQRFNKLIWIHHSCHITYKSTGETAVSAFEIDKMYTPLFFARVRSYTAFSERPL
row,Target,log2 fold change
1,FARSA (UniProt Q9Y285),-0.003
2,FECH isoform 2 (UniProt P22830),0.028
3,EBP (UniProt Q15125),-0.003
4,EP300 (UniProt Q09472),-0.098
5,EP400 isoform 5 (UniProt Q96L91),0.015
6,ESRRA (UniProt P11474),0.167
7,DUS2 (UniProt Q9NX74),0.056
8,GCLM (UniProt P48507),0.028
9,GGT7 (UniProt Q9UJ14),-0.013
10,EMP3 (UniProt P54852),-0.227
11,FANCI (UniProt Q9NVI1),0.063
12,FAM118B (UniProt Q9BPY3),-0.023
13,GFPT1 (UniProt Q06210),0.022
14,FKBP1A (UniProt P62942),-0.296
15,EDARADD (UniProt Q8WWZ3),-0.015
16,FIBP (UniProt O43427),0.03
17,EHD2 (UniProt Q9NZN4),-0.012
18,"FADS1, A0A0A0MR51",0.03

row,Target,log2 fold change
1,GALNT2 (UniProt Q10471),-0.069
2,FASTKD5 (UniProt Q7L8L6),0.024
3,FBLL1 (UniProt A6NHQ2),-0.009
4,DTWD1 (UniProt Q8N5C7),0.041
5,GGA2 (UniProt Q9UJY4),0.002
6,FYB1 isoform 3 (UniProt O15117),-0.012
7,DYRK1A (UniProt Q13627),0.106
8,DUS3L (UniProt Q96G46),0.076
9,ERI1 (UniProt Q8IV48),0.008
10,FBXO9 (UniProt Q9UK97),0.099
11,ERBIN isoform 8 (UniProt Q96RT1),-0.01
12,ENY2 (UniProt Q9NPA8),0.351 (active)
13,EEF1AKNMT (UniProt Q8N6R0),0.009
14,"EEF1A1, A0A087WVQ9",-0.005
15,ETHE1 (UniProt O95571),-0.076
16,FBXO22 (UniProt Q8NEZ5),-0.027
17,FASTKD2 (UniProt Q9NYY8),0.014
18,FBXO30 (UniProt Q8TB52),0.066
